Screening results: PubChem BioAssay, several laboratories
An excerpt weighted towards active compounds, which were near 0.98% of everything screened.
LANA-H2B inh – blocks KSHV LANA binding to histone H2A/H2B; AID 2629; Q9QR71; inhibition, % (no concentration beside the values); cell-free LANA-H2A/H2B peptide, fluorescence polarization; actives 0.6% (n = 320,000); in the data active = inhibition mostly above about 10%, no sharp cut-off; inactive = mostly below about 6.7%
cardiac RTF act – increases calcium sensitivity of human cardiac regulated thin filaments; P19429+P45379; IANBD-labeled TnC RTF fluorescence at EC20 calcium; 0% EC20 calcium, 100% full calcium; activation, % at 7.2 µM; actives 0.24% (n = 340,000);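 active = activation above the mean over all tested compounds plus 3 SD, cut at about 30% in these data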;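 note: rise in fluorescence read as greater calcium sensitivity of cardiac thin filaments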
LANA DNA inh – blocks KSHV LANA C-terminal domain binding to DNA; MBP-C-LANA/FAM-LBS DNA binding, fluorescence polarization; inhibition, % at 9 µM; actives 0.078% (n = 340,000); AID 504423;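 active = highest replicate inhibition at or above 60% at 9 µM, even if other replicates fall short; inactive = all replicates below 60% inhibition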
Keap1 Nrf2 FP – disrupts human Keap1 binding to Nrf2 peptide. Q14145. Keap1 Kelch-Nrf2 peptide fluorescence polarization, 1536-well. inhibition, % at 9.4 µM. actives 0.15% (n = 340,000); in the data active = inhibition above about 12%;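 note: human Keap1 Kelch domain with fluorescein labeled Nrf2 9mer peptide probe; higher means more block of Keap1 binding to Nrf2 peptide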
Target sequence (Q14145 whole entry, looked up, the tested form may be a part): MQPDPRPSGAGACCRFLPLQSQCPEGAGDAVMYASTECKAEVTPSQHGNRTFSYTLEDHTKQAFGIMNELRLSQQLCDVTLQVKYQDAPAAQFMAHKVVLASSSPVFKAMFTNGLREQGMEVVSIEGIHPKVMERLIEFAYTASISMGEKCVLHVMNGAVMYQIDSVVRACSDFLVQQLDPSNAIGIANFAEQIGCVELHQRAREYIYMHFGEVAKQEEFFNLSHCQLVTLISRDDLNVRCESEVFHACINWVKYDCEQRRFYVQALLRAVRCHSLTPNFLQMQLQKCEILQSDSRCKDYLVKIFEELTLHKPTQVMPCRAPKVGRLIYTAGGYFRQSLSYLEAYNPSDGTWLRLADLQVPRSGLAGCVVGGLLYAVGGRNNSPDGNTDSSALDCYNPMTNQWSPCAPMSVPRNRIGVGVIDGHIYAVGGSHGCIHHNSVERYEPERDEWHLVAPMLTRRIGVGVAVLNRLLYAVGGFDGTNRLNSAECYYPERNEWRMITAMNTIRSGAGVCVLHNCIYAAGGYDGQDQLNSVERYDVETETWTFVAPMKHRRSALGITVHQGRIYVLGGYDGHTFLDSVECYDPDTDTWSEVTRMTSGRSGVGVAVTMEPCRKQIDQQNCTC
RTF Ca sens inh – cardiac RTF calcium desensitization. IANBD-labeled cardiac RTF, Ca2+ fluorescence. actives 0.12% (n = 340,000). inhibition, % at 7.15 µM. P19429+P45379;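 active = inhibition above the mean inhibition of all tested compounds plus 3 SD, cut at about 17% in these data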;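 note: assay run at fixed EC70 calcium of 1.6 mM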
Numbers stand for hits; n = inactive; x = not tested or not shown; + = active, no number.

SMILES	LANA-H2B inh	cardiac RTF act	LANA DNA inh	Keap1 Nrf2 FP	RTF Ca sens inh
CC(C(=O)N1CCCCC1)N(C)CC(=O)Nc1cccc(F)c1 (configuration not stated)	30	x	x	x	x
O=[N+]([O-])c1ccc(F)cc1F	52	n	n	n	n
Cn1c(/C(C#N)=C/c2ccc(-c3ccc(S(N)(=O)=O)cc3)o2)nc2ccccc21	n	45	n	n	n
Cc1csc2ncnc(NNC(=O)c3ccc(Cl)cc3)c12	n	n	n	n	n
O=c1oc2ccccc2nc1/C=C(\O)c1ccccc1	n	x	x	x	x
Cc1cc(NC(=O)NCc2ccccc2)c(=O)n(Cc2ccccc2F)c1	n	n	n	n	n
N/C(=N\OC(=O)/C=C/c1ccccc1)c1ccccn1	n	n	n	n	n
COc1ccccc1-c1c(C)nn2c(N)c(-c3ccccc3)cnc12	n	n	n	n	n
CC12COC3(C(=O)Nc4ccc5ccccc5c4)CC1CCC32C (configuration not stated)	32	n	n	n	n
CCc1cc2c(=O)c(-c3nc(C)cs3)coc2cc1O	n	n	n	n	n
Cc1noc(C)c1S(=O)(=O)N1CCN(c2ccccc2)CC1	n	n	n	n	n
CCCc1cnc(N2CCN(C(=O)c3ccc(OC)cc3)CC2)nc1	n	n	n	n	n
N#CCC(=O)Nc1ncc(Cc2ccccc2Cl)s1	33	n	n	n	n
S=C(NCc1ccccc1)NC1CCSc2ccccc21 (configuration not stated)	n	n	n	n	n
CC(C)C(=O)Nc1ncc(Cc2ccccc2Cl)s1	n	n	n	n	n
O=C(CN1C(=O)COc2ccccc21)NC1CCCC1	n	n	n	n	n
CC1CCCC(C)N1C(=O)c1cc2ncc(CCCl)cn2n1 (configuration not stated)	13	n	n	n	n
CCc1cc(C(=O)N2CCCC(C(=O)c3ccc(C(F)(F)F)cc3)C2)n(C)n1 (configuration not stated)	x	n	n	n	n
CCOc1ccc(-c2c(C(=O)N/N=C/c3cccc(Br)c3)nnn2-c2nonc2N)cc1	20	n	n	n	n
O=C(CCc1c[nH]c2ccccc12)N1CCCCCCC1	60	n	n	n	n
O=C(O)c1ccc(-n2cccc2/C=C2/NC(=O)N(c3cccc(Cl)c3)C2=O)cc1	x	n	n	n	n
CN(C)CCP(=O)(c1ccccc1)c1ccccc1	n	n	n	n	n
CC1(C)Cc2ccccc2C(C(=O)c2ccccc2)=N1	n	n	n	n	n
OCCCc1nc2n(n1)C(c1cccs1)C=C(c1ccccc1)N2 (configuration not stated)	68	x	x	x	x
Cc1cccc(C)c1OCc1cc(C(=O)N(C)Cc2nc3ccccc3[nH]2)no1	n	n	n	n	n
SMILES	LANA-H2B inh	cardiac RTF act	LANA DNA inh	Keap1 Nrf2 FP	RTF Ca sens inh
CC1C(=O)N2CCCc3cc(S(=O)(=O)N4CCN(c5ccc(F)cc5)CC4)cc1c32 (configuration not stated)	n	n	n	n	n
Cc1nc(N2CCOCC2)nc2c1CCC2	n	n	n	n	n
COc1cc(NC(=O)c2ccccc2)c(OC)cc1Cl	n	n	n	n	n
CCc1ccc(C(=O)NNC(=O)c2c(CC)noc2C)cc1	n	n	n	n	n
CCCC(=O)Nc1ccccc1NC(C)=O	18	n	n	n	n
COC(=O)C1C2CC3c4[nH]c5cc(OC)ccc5c4CCN3CC2CC(OC(=O)CC(C)=O)C1OC (configuration not stated)	x	46	n	n	n
CC(C)(NS(=O)(=O)OCC(Cl)(Cl)Cl)c1ccccc1	43	n	n	n	n
N#CC1=C(N)Oc2cc(N)ccc2C1c1ccsc1 (configuration not stated)	n	n	n	n	n
O=C(O)c1ccccc1NS(=O)(=O)c1ccc(N/N=C/c2ccc(O)c(O)c2)c([N+](=O)[O-])c1	x	n	80	n	n
CC12CCC(=O)N1C(C(=O)NNC(=O)c1ccc(Cl)cc1)CS2 (configuration not stated)	32	n	n	n	n
COc1ccc(NC(=O)CN(C)C(C)C(=O)N2CCCCC2)cc1 (configuration not stated)	n	n	n	n	n
Cc1ccc(/C(O)=C/c2nc3cc(C)ccc3oc2=O)cc1	26	x	x	x	x
CC(OC(=O)C1CC2CCCC(C1)C2=O)C(=O)Nc1cccc([N+](=O)[O-])c1 (configuration not stated)	n	n	n	n	n
Cc1ccc(S(=O)(=O)N2CCN(S(C)(=O)=O)C2C)cc1 (configuration not stated)	n	n	n	n	n
Cc1noc(C)c1S(=O)(=O)N1CCN(c2ccc([N+](=O)[O-])cc2)CC1	15	n	n	n	n
CCN(CC)c1ccc2cc(-c3nc(-c4cc5ccccc5oc4=O)cs3)c(=O)oc2c1	x	95	n	n	n
Cc1ccc2c(c1)C(=O)N1[C@H]3c4cc(Cl)ccc4OC[C@@H]3[C@H](c3ccccc3)[C@]1(C)C(=O)N2	n	n	n	n	n
COCCN(CCOC)S(=O)(=O)c1ccc(C(=O)Nc2nnc(C3CC3)o2)cc1	+	n	n	n	n
O=C(NCc1ccco1)/C(=C\c1ccco1)NC(=O)c1ccco1	x	n	n	n	n
Cc1ccc(C(O)P(=O)(OCc2ccccc2)c2ccc(N(C)C)cc2)cc1 (configuration not stated)	11	n	n	n	n
CN1CCCN(C(c2ccccc2)c2ccc(Cl)cc2)CC1 (configuration not stated)	29	n	n	n	n
Nn1c(SCC(=O)Nc2ccc3c(c2)OCCO3)nncc1=O	13	n	n	n	n
COc1ccccc1CNC(=O)COC(=O)/C=C/c1ccc2ccccc2n1	17	n	n	n	n
COc1ccccc1CN=Cc1[nH]c2ccc(Br)c(Cl)c2c1O	n	n	n	n	n
Cc1nn(C)c(C)c1N1C(=O)c2cccc3c(N)ccc(c23)C1=O	133	+	183	116	n
SMILES	LANA-H2B inh	cardiac RTF act	LANA DNA inh	Keap1 Nrf2 FP	RTF Ca sens inh
CC1(C)CNC(=O)CC(C)(C)N1	43	n	n	n	n
CCCCCC(=O)Nc1cccc2ccccc12	n	n	n	n	n
Cc1ccc(CNC(=O)c2cc(=O)c3ccc(C)cc3o2)cc1	n	n	n	n	n
COc1ccc(OCCN2CCN(C(=O)c3ccc(OC)cc3)CC2)cc1	14	n	n	n	n
Cc1cccc([N+](=O)[O-])c1C(=O)O	19	n	n	n	n
CC(C)c1ccc(OCCCN2CCCC2)cc1	n	n	n	n	n
O=c1c2cc(O)c(O)cc2oc2cc(O)c(C3OC(CO)C(O)C(O)C3O)c(O)c12 (configuration not stated)	n	n	67	n	n
COc1cccc(Cn2cc(C)cc(NC(=O)NCc3ccccc3)c2=O)c1	23	n	n	n	n
CCOC(=O)C1=C(C)NC(=S)N(C=O)C1c1ccccc1 (configuration not stated)	n	n	n	n	n
COc1ccc(N2C(=O)CSC2c2cccc(F)c2)cc1 (configuration not stated)	8.4	n	n	n	n
